According to PubChem BioAssay (NCI):
The panel holds about 83,000 compounds, 20% with a hit somewhere; the sample as a whole holds those more often.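 Negative percent growth values reflect cell death: -40 means 40% of the cells present at the start died, and -100 means all died.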 Calls of active or inactive are those of the source. Rule for the calls: active = growth percent below 10; inactive = the rest.

System: SK-MEL-2 melanoma
Assay: NCI-60 one-dose screen, 48 h (100 = growth as untreated, 0 = no growth, -100 = all killed)
Settings: 10 µM unless noted

SMILES	growth
COc1ccc(-n2cc(-c3ccc(Cl)c(Cl)c3)[nH]c2=O)cc1OC	97.7% (inactive)
CN1CCN(S(=O)(=O)O[C@@H]2C(=O)N(c3cc4c5ccccc5ccc4c4ccccc34)[C@H]2c2ccc(F)cn2)CC1	92.8% (inactive)
O=C(O)CCNC1CCCCC1	-21.2% (active)
C#C[C@@]1(O)[C@@H](CO)O[C@@H](n2cc(I)c3c(N)ncnc32)[C@@H]1O	-27.6% (active)
COC1=CC2C=C(C3N(c4ccccc4)NC(=O)[C@@H]4CCCN34)C(=O)NC2C=C1 (stereo partly specified)	97.9% (inactive)
CCCCc1n(Cc2ccc3ccccc3n2)cc[n+]1Cc1ccc2ccccc2c1	-35.7% (active)
CN1CCN(/C=C2\CC(C(=O)NCc3ccc(Cl)cc3Cl)NC2=O)CC1 (stereo unspecified)	100% (inactive)
O=C1NC(SCc2ccc(F)cc2)=N/C1=C/c1cccc(OCc2ccc(Cl)cc2)c1	99.4% (inactive)
NS(=O)(=O)c1ccc(-n2ncc(NC(=O)Nc3ccc(S(=O)(=O)Nc4nccs4)cc3)c2-c2ccccc2)cc1	93.2% (inactive)
N#CC(C#N)=C1NC(c2ccccc2)=C(c2ccccc2)C(c2ccccc2Cl)=C1C#N	94.8% (inactive)
CCOc1ccccc1C(=O)/C=C/c1cc2ccccc2[nH]c1=O	4.96% (active)
Cc1ccc2nc3nc4ccc[nH]c4cc3c2c1	113% (inactive)
C=C1C(=O)O[C@H]2[C@H]1CC/C(C=Nc1c(N)cc(C(F)(F)F)cc1Br)=C\CC[C@@]1(C)O[C@@H]21	-31.6% (active)
NC(N)=NC(N)=Nc1cc2ccccc2c2ccccc12	5.61% (active)
O=C(Nc1ccc(S(=O)(=O)NC2CCCCCC2)cc1)C(c1ccccc1)S(=O)(=O)c1ccc(F)cc1 (stereo unspecified)	-22.9% (active)
O=c1[nH]c2ccccc2cc1-c1nc2ccncc2[nH]1	73.9% (inactive)
Cc1cccc(C)c1NCc1nnc(-c2ccco2)o1	100% (inactive)
Cc1ccc(-c2nc(C#N)c(S(=O)(=O)N(C)CCO)o2)cc1	80.4% (inactive)
Nc1c(C(=O)Nc2ccccc2Cl)sc2nc3c(cc12)CN(Cc1ccccc1)CC3	95.6% (inactive)

SMILES	growth
C#Cc1ccccc1NC(=O)c1sc2nc3c(cc2c1N)CCCCCC3	85.4% (inactive)
CCOCc1cc(C(C)(C)C)ccc1O	110% (inactive)
C=C(C)[C@@H]1CC[C@]2(C(=O)OCCOCCOCC[P+](c3ccccc3)(c3ccccc3)c3ccccc3)CC[C@]3(C)[C@H](CC[C@@H]4[C@@]5(C)CC[C@H](OC(=O)C(Cl)Cl)C(C)(C)[C@@H]5CC[C@]43C)[C@@H]12	-45.4% (active)
CNCc1cccc2c1OCCOCCOCCN(CCN1CCOCC1)S(=O)(=O)c1ccc(cc1)-c1cnc(N)c(n1)C(=O)N2	60.9% (inactive)
Cc1c(Cl)cccc1NC(=O)c1sc2nc3c(cc2c1N)CN(Cc1ccccc1)CC3	31.4% (inactive)
C=C(C)[C@@H]1CC[C@]2(C(=O)NCCCO)CC[C@]3(C)[C@H](CC[C@@H]4[C@@]5(C)CCCNC(C)(C)[C@@H]5CC[C@]43C)[C@@H]12	94.1% (inactive)
COc1cc(/C=N/Nc2nc(-c3ccc(F)cc3)c(C#N)c(N3CCOCC3)n2)ccc1O	114% (inactive)
C=C(C)[C@@H]1CC[C@]2(C(=O)N=C=S)CC[C@]3(C)[C@H](CC[C@@H]4[C@@]5(C)CCC(=O)C(C)(C)[C@@H]5CC[C@]43C)[C@@H]12	27.3% (inactive)
CC1CCCN(CCCCCOc2ccc3oc4ccc(Cl)cc4c(=O)c3c2)C1 (stereo unspecified)	96.7% (inactive)
O=C(Nc1cccc(-c2cccc(F)c2)c1)C1CCN(Cc2cccc3cccnc23)CC1	63.1% (inactive)
CC(=O)Nc1ccc2c(c1)Cc1cc(F)ccc1-2	94.8% (inactive)
COc1ccc2[nH]c(=O)c(/C=C/C(=O)/C=C/c3ccc(O)c(OC)c3)cc2c1	78.3% (inactive)
CC1=C/C(=N\N=C2/C=C(C)CC(C)(C)C2)CC(C)(C)C1	107% (inactive)
NC(=O)c1ccc(C2C3=C(CCCC3=O)OC3=C2C(=O)c2ccccc2C3=O)cc1 (stereo unspecified)	20.6% (inactive)
N#CC1(C#N)C2=C(CCCC2)NC(c2c(F)cccc2Cl)C1(C#N)C#N (stereo unspecified)	37.6% (inactive)
CCCCn1c(=O)c(/C=C/C(=O)/C=C/c2ccc(OC)cc2)cc2cc(Cl)ccc21	84% (inactive)
CCOC(=O)c1ccc(Nc2ncnc3ccc(NC(=O)c4ccccc4)cc23)cc1	86.6% (inactive)
NS(=O)(=O)c1ccc(-n2nc(-c3ccccc3)ccc2=O)cc1	101% (inactive)
CC(=O)Nc1nc2c(c(N)c1C#N)C(c1cccc(Cl)c1)C1=C(CCCC1=O)N2c1sc2c(c1C#N)CCCC2 (stereo unspecified)	55.5% (inactive)

System: EKVX NSCLC
Assay: as above
Settings: 10 µM unless noted

SMILES	growth
COc1ccc(-n2cc(-c3ccc(Cl)c(Cl)c3)[nH]c2=O)cc1OC	93.6% (inactive)
CN1CCN(S(=O)(=O)O[C@@H]2C(=O)N(c3cc4c5ccccc5ccc4c4ccccc34)[C@H]2c2ccc(F)cn2)CC1	85% (inactive)
O=C(O)CCNC1CCCCC1	115% (inactive)
C#C[C@@]1(O)[C@@H](CO)O[C@@H](n2cc(I)c3c(N)ncnc32)[C@@H]1O	-19.2% (active)
COC1=CC2C=C(C3N(c4ccccc4)NC(=O)[C@@H]4CCCN34)C(=O)NC2C=C1 (stereo partly specified)	96.7% (inactive)
CCCCc1n(Cc2ccc3ccccc3n2)cc[n+]1Cc1ccc2ccccc2c1	41.7% (inactive)
CN1CCN(/C=C2\CC(C(=O)NCc3ccc(Cl)cc3Cl)NC2=O)CC1 (stereo unspecified)	116% (inactive)
O=C1NC(SCc2ccc(F)cc2)=N/C1=C/c1cccc(OCc2ccc(Cl)cc2)c1	66.3% (inactive)
NS(=O)(=O)c1ccc(-n2ncc(NC(=O)Nc3ccc(S(=O)(=O)Nc4nccs4)cc3)c2-c2ccccc2)cc1	100% (inactive)
N#CC(C#N)=C1NC(c2ccccc2)=C(c2ccccc2)C(c2ccccc2Cl)=C1C#N	97.6% (inactive)
CCOc1ccccc1C(=O)/C=C/c1cc2ccccc2[nH]c1=O	-1.6% (active)
Cc1ccc2nc3nc4ccc[nH]c4cc3c2c1	56.8% (inactive)
C=C1C(=O)O[C@H]2[C@H]1CC/C(C=Nc1c(N)cc(C(F)(F)F)cc1Br)=C\CC[C@@]1(C)O[C@@H]21	18.1% (inactive)
NC(N)=NC(N)=Nc1cc2ccccc2c2ccccc12	58% (inactive)
O=C(Nc1ccc(S(=O)(=O)NC2CCCCCC2)cc1)C(c1ccccc1)S(=O)(=O)c1ccc(F)cc1 (stereo unspecified)	5.65% (active)
O=c1[nH]c2ccccc2cc1-c1nc2ccncc2[nH]1	81.9% (inactive)
Cc1cccc(C)c1NCc1nnc(-c2ccco2)o1	81.5% (inactive)
Cc1ccc(-c2nc(C#N)c(S(=O)(=O)N(C)CCO)o2)cc1	107% (inactive)
Nc1c(C(=O)Nc2ccccc2Cl)sc2nc3c(cc12)CN(Cc1ccccc1)CC3	93% (inactive)

SMILES	growth
C#Cc1ccccc1NC(=O)c1sc2nc3c(cc2c1N)CCCCCC3	69.5% (inactive)
CCOCc1cc(C(C)(C)C)ccc1O	98.3% (inactive)
C=C(C)[C@@H]1CC[C@]2(C(=O)OCCOCCOCC[P+](c3ccccc3)(c3ccccc3)c3ccccc3)CC[C@]3(C)[C@H](CC[C@@H]4[C@@]5(C)CC[C@H](OC(=O)C(Cl)Cl)C(C)(C)[C@@H]5CC[C@]43C)[C@@H]12	-15.2% (active)
CNCc1cccc2c1OCCOCCOCCN(CCN1CCOCC1)S(=O)(=O)c1ccc(cc1)-c1cnc(N)c(n1)C(=O)N2	74.8% (inactive)
Cc1c(Cl)cccc1NC(=O)c1sc2nc3c(cc2c1N)CN(Cc1ccccc1)CC3	55.5% (inactive)
C=C(C)[C@@H]1CC[C@]2(C(=O)NCCCO)CC[C@]3(C)[C@H](CC[C@@H]4[C@@]5(C)CCCNC(C)(C)[C@@H]5CC[C@]43C)[C@@H]12	77.5% (inactive)
COc1cc(/C=N/Nc2nc(-c3ccc(F)cc3)c(C#N)c(N3CCOCC3)n2)ccc1O	90.5% (inactive)
C=C(C)[C@@H]1CC[C@]2(C(=O)N=C=S)CC[C@]3(C)[C@H](CC[C@@H]4[C@@]5(C)CCC(=O)C(C)(C)[C@@H]5CC[C@]43C)[C@@H]12	32.4% (inactive)
CC1CCCN(CCCCCOc2ccc3oc4ccc(Cl)cc4c(=O)c3c2)C1 (stereo unspecified)	78.3% (inactive)
O=C(Nc1cccc(-c2cccc(F)c2)c1)C1CCN(Cc2cccc3cccnc23)CC1	68.4% (inactive)
CC(=O)Nc1ccc2c(c1)Cc1cc(F)ccc1-2	104% (inactive)
COc1ccc2[nH]c(=O)c(/C=C/C(=O)/C=C/c3ccc(O)c(OC)c3)cc2c1	59.4% (inactive)
CC1=C/C(=N\N=C2/C=C(C)CC(C)(C)C2)CC(C)(C)C1	108% (inactive)
NC(=O)c1ccc(C2C3=C(CCCC3=O)OC3=C2C(=O)c2ccccc2C3=O)cc1 (stereo unspecified)	24.6% (inactive)
N#CC1(C#N)C2=C(CCCC2)NC(c2c(F)cccc2Cl)C1(C#N)C#N (stereo unspecified)	71.1% (inactive)
CCCCn1c(=O)c(/C=C/C(=O)/C=C/c2ccc(OC)cc2)cc2cc(Cl)ccc21	91% (inactive)
CCOC(=O)c1ccc(Nc2ncnc3ccc(NC(=O)c4ccccc4)cc23)cc1	80.3% (inactive)
NS(=O)(=O)c1ccc(-n2nc(-c3ccccc3)ccc2=O)cc1	118% (inactive)
CC(=O)Nc1nc2c(c(N)c1C#N)C(c1cccc(Cl)c1)C1=C(CCCC1=O)N2c1sc2c(c1C#N)CCCC2 (stereo unspecified)	35.9% (inactive)
